{"source": "the supplement of paper PMC8728848", "assay_in_all_cases": "glycan array binding signal (z-score within array); higher = stronger binding", "conditions_in_all_cases": "glycan notation: IUPAC condensed, linker removed", "key": {"[1]": {"biological_target": "Fuc(a1-2)Gal(b1-4)GlcNAc(b1-2)Man(a1-3)[Fuc(a1-2)Gal(b1-4)GlcNAc(b1-2)Man(a1-6)]Man(b1-4)GlcNAc(b1-4)[Fuc(a1-6)]GlcNAc", "summary_of_the_method": "(§1)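 The binding signal is a Z-score computed within each array. Data were drawn from 3228 arrays in the Consortium for Functional Glycomics database, restricted to those with a known protein sequence. Scores were averaged over arrays of the same protein sequence at different concentrations or buffers, and over linkers, and negative values can be taken as non-binding.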"}, "[2]": {"biological_target": "Fuc(a1-2)Gal(b1-4)[Fuc(a1-3)]GlcNAc(b1-2)[Fuc(a1-2)Gal(b1-4)[Fuc(a1-3)]GlcNAc(b1-4)]Man(a1-3)[Fuc(a1-2)Gal(b1-4)[Fuc(a1-3)]GlcNAc(b1-2)Man(a1-6)]Man(b1-4)GlcNAc(b1-4)GlcNAc", "summary_of_the_method": "as §1"}, "[3]": {"biological_target": "Fuc(a1-3)[Gal3S(b1-4)]GlcNAc", "summary_of_the_method": "as §1"}, "[4]": {"biological_target": "Fuc(a1-3)[Gal3S(b1-4)]GlcNAc6S", "summary_of_the_method": "as §1"}, "[5]": {"biological_target": "Fuc(a1-3)[GalNAc(b1-4)]GlcNAc", "summary_of_the_method": "as §1"}, "[6]": {"biological_target": "Gal(a1-3)Gal(b1-3)GlcNAc", "summary_of_the_method": "as §1"}, "[7]": {"biological_target": "Gal(a1-3)Gal(b1-3)GlcNAc(b1-2)Man(a1-3)[Gal(a1-3)Gal(b1-3)GlcNAc(b1-2)Man(a1-6)]Man(b1-4)GlcNAc(b1-4)GlcNAc", "summary_of_the_method": "as §1"}, "[8]": {"biological_target": "Gal(a1-3)Gal(b1-3)GlcNAc(b1-3)GalNAc", "summary_of_the_method": "as §1"}, "[9]": {"biological_target": "Gal(a1-4)GlcNAc", "summary_of_the_method": "as §1"}, "[10]": {"biological_target": "Gal(b1-2)Gal", "summary_of_the_method": "as §1"}, "[11]": {"biological_target": "Gal(b1-3)GlcNAc(a1-6)Gal(b1-4)GlcNAc", "summary_of_the_method": "as §1"}, "[12]": {"biological_target": "Gal(b1-3)GlcNAc(b1-2)Man(a1-3)[Gal(b1-3)GlcNAc(b1-2)Man(a1-6)]Man(b1-4)GlcNAc(b1-4)GlcNAc", "summary_of_the_method": "as §1"}, "[13]": {"biological_target": "Gal(b1-3)GlcNAc(b1-3)Gal(b1-4)GlcNAc(b1-2)Man(a1-3)[Gal(b1-3)GlcNAc(b1-3)Gal(b1-4)GlcNAc(b1-2)Man(a1-6)]Man(b1-4)GlcNAc(b1-4)GlcNAc", "summary_of_the_method": "as §1"}, "[14]": {"biological_target": "Gal(b1-3)GlcNAc(b1-3)GalNAc", "summary_of_the_method": "as §1"}, "[15]": {"biological_target": "Gal(b1-4)GlcNAc(b1-2)Man(a1-3)Man(b1-4)GlcNAc(b1-4)GlcNAc", "summary_of_the_method": "as §1"}, "[16]": {"biological_target": "Gal(b1-4)GlcNAc(b1-2)Man(a1-3)[Man(a1-6)]Man(b1-4)GlcNAc(b1-4)GlcNAc", "summary_of_the_method": "as §1"}, "[17]": {"biological_target": "Gal(b1-4)GlcNAc(b1-2)[Gal(b1-4)GlcNAc(b1-4)]Man(a1-3)[GlcNAc(b1-4)][Gal(b1-4)GlcNAc(b1-2)Man(a1-6)]Man(b1-4)GlcNAc(b1-4)GlcNAc", "summary_of_the_method": "as §1"}, "[18]": {"biological_target": "Gal(b1-4)GlcNAc(b1-3)Gal(b1-4)GlcNAc(b1-2)Man(a1-3)[Gal(b1-4)GlcNAc(b1-3)Gal(b1-4)GlcNAc(b1-2)Man(a1-6)]Man(b1-4)GlcNAc(b1-4)GlcNAc", "summary_of_the_method": "as §1"}, "[19]": {"biological_target": "Gal(b1-4)GlcNAc(b1-3)Gal(b1-4)GlcNAc(b1-2)[Gal(b1-4)GlcNAc(b1-3)Gal(b1-4)GlcNAc(b1-6)]Man(a1-6)[Gal(b1-4)GlcNAc(b1-3)Gal(b1-4)GlcNAc(b1-2)Man(a1-3)]Man(b1-4)GlcNAc(b1-4)GlcNAc", "summary_of_the_method": "as §1"}, "[20]": {"biological_target": "GalNAc(a1-3)GalNAc(b1-3)Gal(a1-4)Gal(b1-4)GlcNAc", "summary_of_the_method": "as §1"}, "[21]": {"biological_target": "GalNAc(b1-4)Gal(b1-4)Glc", "summary_of_the_method": "as §1"}, "[22]": {"biological_target": "GalNAc(b1-4)GlcNAc(b1-3)GalNAc(b1-4)GlcNAc", "summary_of_the_method": "as §1"}, "[23]": {"biological_target": "GalNAc(b1-4)GlcNAc6S", "summary_of_the_method": "as §1"}, "[24]": {"biological_target": "GalNAc3S(b1-4)GlcNAc3S", "summary_of_the_method": "as §1"}, "[25]": {"biological_target": "Glc(a1-4)Glc", "summary_of_the_method": "as §1"}, "[26]": {"biological_target": "Glc(a1-4)Glc(a1-4)Glc(a1-4)Glc", "summary_of_the_method": "as §1"}, "[27]": {"biological_target": "GlcNAc(b1-3)Gal(b1-3)GalNAc", "summary_of_the_method": "as §1"}}, "note": "The full list was thinned out, with the strongest signals kept by preference."}
{"binder": "SAOUHSC 00176 (Staphylococcus aureus) (protein) MSKILKCITLAVVMLLIVTACGPNRSKEDIDKALNKDNSKDKPNQLTMWVDGDKQMAFYKKITDQYTKKTGIKVKLVNIGQNDQLENISLDAPAGKGPDIFFLAHDNTGSAYLQGLAAEIKLSKDELKGFNKQALKAMNYDNKQLALPAIVETTALFYNKKLVKNAPQTLEEVEANAAKLTDSKKKQYGMLFDAKNFYFNYPFLFGNDDYIFKKNGSEYDIHQLGLNSKHVVKNAERLQKWYDKGYLPKAATHDVMIGLFKEGKVGQFVTGPWNINEYQETFGKDLGVTTLPTDGGKPMKPFLGVRGWYLSEYSKHKYWAKDLMLYITSKDTLQKYTDEMSEITGRVDVKSSNPNLKVFEKQARHAEPMPNIPEMRQVWEPMGNASIFISNGKNPKQALDEATNDITQNIKILHPSQNDKKGD", "values": [{"measurement": "glycan array binding signal (z-score)", "setting": "[1]", "result": 0.688}, {"measurement": "glycan array binding signal (z-score)", "setting": "[2]", "result": 0.546}, {"measurement": "glycan array binding signal (z-score)", "setting": "[3]", "result": -0.097}, {"measurement": "glycan array binding signal (z-score)", "setting": "[4]", "result": -0.175}, {"measurement": "glycan array binding signal (z-score)", "setting": "[5]", "result": -0.119}, {"measurement": "glycan array binding signal (z-score)", "setting": "[6]", "result": -0.106}, {"measurement": "glycan array binding signal (z-score)", "setting": "[7]", "result": 0.584}, {"measurement": "glycan array binding signal (z-score)", "setting": "[8]", "result": -0.107}, {"measurement": "glycan array binding signal (z-score)", "setting": "[9]", "result": -0.034}, {"measurement": "glycan array binding signal (z-score)", "setting": "[10]", "result": -0.068}, {"measurement": "glycan array binding signal (z-score)", "setting": "[11]", "result": -0.122}, {"measurement": "glycan array binding signal (z-score)", "setting": "[12]", "result": 1.06}, {"measurement": "glycan array binding signal (z-score)", "setting": "[13]", "result": -0.007}, {"measurement": "glycan array binding signal (z-score)", "setting": "[14]", "result": -0.105}, {"measurement": "glycan array binding signal (z-score)", "setting": "[15]", "result": -0.068}, {"measurement": "glycan array binding signal (z-score)", "setting": "[16]", "result": 1.03}, {"measurement": "glycan array binding signal (z-score)", "setting": "[17]", "result": 0}, {"measurement": "glycan array binding signal (z-score)", "setting": "[18]", "result": 0.017}, {"measurement": "glycan array binding signal (z-score)", "setting": "[19]", "result": 0.619}, {"measurement": "glycan array binding signal (z-score)", "setting": "[20]", "result": -0.027}, {"measurement": "glycan array binding signal (z-score)", "setting": "[21]", "result": 0.067}, {"measurement": "glycan array binding signal (z-score)", "setting": "[22]", "result": -0.092}, {"measurement": "glycan array binding signal (z-score)", "setting": "[23]", "result": -0.057}, {"measurement": "glycan array binding signal (z-score)", "setting": "[24]", "result": -0.084}, {"measurement": "glycan array binding signal (z-score)", "setting": "[25]", "result": 4.5}, {"measurement": "glycan array binding signal (z-score)", "setting": "[26]", "result": 23.6}, {"measurement": "glycan array binding signal (z-score)", "setting": "[27]", "result": -0.061}]}
